Screening results (PubChem)
The entries come from a sample that favours hits as a whole.
NOMO-1 viab: STK33 inhibitor candidate reducing NOMO-1 cell viability; NOMO-1 AML viability, CellTiter-Glo luminescence, 72 h; inhibition, % (no concentration beside the values); 37,000 compounds, 7.5% hits; AID 2330; in the data active = inhibition above about 80%; inconclusive = no clear call, values can overlap the other calls
STK33 inh: inhibitors of human STK33 kinase; Q9BYT3; ADP-Glo luminescence, MBP substrate; inhibition, % at 12.5 µM; 27,000 compounds, 0.44% hits; AID 2322; in the data active = inhibition above about 20%; inconclusive = no clear call, values can overlap the other calls
Target sequence (Q9BYT3 whole entry, looked up): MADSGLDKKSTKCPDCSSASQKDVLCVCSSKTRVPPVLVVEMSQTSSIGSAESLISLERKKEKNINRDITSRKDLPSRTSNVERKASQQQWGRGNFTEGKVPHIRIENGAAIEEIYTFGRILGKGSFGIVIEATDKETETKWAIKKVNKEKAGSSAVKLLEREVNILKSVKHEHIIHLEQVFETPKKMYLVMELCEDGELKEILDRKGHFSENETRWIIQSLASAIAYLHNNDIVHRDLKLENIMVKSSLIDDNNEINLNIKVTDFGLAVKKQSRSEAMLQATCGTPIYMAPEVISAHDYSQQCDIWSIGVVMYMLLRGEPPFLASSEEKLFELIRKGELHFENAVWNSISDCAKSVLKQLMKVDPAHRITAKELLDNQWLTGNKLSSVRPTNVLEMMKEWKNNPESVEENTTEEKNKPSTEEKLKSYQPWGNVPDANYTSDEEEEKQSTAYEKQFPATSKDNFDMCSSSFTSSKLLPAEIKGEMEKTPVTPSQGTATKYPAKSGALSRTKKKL
PD-1 reversal: activators reversing PD-1 mediated T-cell inhibition. primary human CD4 T cells, PD-L1 beads, CellTiter-Glo 96 h. activation, % (no concentration beside the values). 29,000 tested, under 10 active. AID 2316; call rule not given here
Hits are given with their value; . = inactive; ? = inconclusive; / = not tested or not shown.

SMILES	NOMO-1 viab	STK33 inh	PD-1 reversal
C[C@@H]1CN([C@@H](C)CO)C(=O)c2cc(NC(=O)Cc3cn(C)c4ccccc34)ccc2O[C@H]1CN(C)C(=O)Nc1cccc2ccccc12	.	/	.
CCc1nc(SCC(=O)Nc2c(Cl)cccc2Cl)c(C#N)c(C(F)(F)F)c1C	.	.	.
CC(C)(C)N1C(=O)c2ccccc2C1=O	.	/	.
COc1cc(OC)c(C(=O)NCCCN(C)C)cc1OC	.	.	.
CCc1c(C)nc(Nc2nc(C)c3ccc(OC)cc3n2)[nH]c1=O	.	.	/
C[C@@H]1CN([C@@H](C)CO)C(=O)c2cccc(NC(=O)C3CC3)c2O[C@H]1CN(C)Cc1ccc(C(=O)Nc2ccccc2N)cc1	.	/	.
O=C(CSc1nnc(-c2ccc([N+](=O)[O-])cc2)n1-c1ccccc1)Nc1ccc(F)cc1	.	.	.
Cc1ccc(NC(=O)N(C2=NCC(C)(C)S2)c2ccc(F)c(Cl)c2)cc1	.	/	.
CN(C)c1ccc(/C=C2\C(=O)Nc3ccccc32)c2ccccc12	86	.	.
C[C@@H]1CCCCO[C@H](CN(C)C(=O)C2CCCCC2)[C@@H](C)CN([C@H](C)CO)C(=O)c2cc(NS(=O)(=O)c3ccc(Cl)cc3)ccc2O1	.	.	/
C[C@@H]1CN([C@@H](C)CO)C(=O)Cc2cc(NS(=O)(=O)c3ccc(F)cc3)ccc2O[C@@H]1CN(C)Cc1ccc(Cl)c(Cl)c1	96	.	/
C[C@@H]1CN([C@@H](C)CO)C(=O)Cc2cc(NC(=O)Nc3ccc(C(F)(F)F)cc3)ccc2O[C@@H]1CN(C)Cc1ccc(Cl)c(Cl)c1	115	.	.
O=c1c(Cc2ccccc2OCc2ccccc2)coc2ccccc12	.	/	.
COc1ccc(C)cc1NC(=O)CNS(=O)(=O)c1c(C)cc(C)cc1C	.	.	.
C=C(CO)[C@]1(O)C[C@@]2(C)C(=CC1=O)C=C[C@@H](O)[C@@H]2C	.	.	.
Cc1ccc2cc3c(nc2c1)N(c1ccc(C(=O)NCc2ccco2)cc1)CC3	115.7	/	.
COc1ccc(-n2c(/C=C/N(C)C)c([N+](=O)[O-])c3ccc(OC(C)=O)c(COC(C)=O)c32)cc1	/	.	/
O=C(Cn1cnc2scc(-c3cccc([N+](=O)[O-])c3)c2c1=O)Nc1cccc(C(F)(F)F)c1	.	.	.
O=C(COc1ccc(Cl)c2cccnc12)Nc1cccc([N+](=O)[O-])c1	.	.	.
Cc1c(Cl)cccc1NC(=O)CSc1nc(-c2ccccc2)cs1	.	.	/
Cc1onc(-c2ccccc2Cl)c1C1=NCCO1	.	/	.
N#Cc1c(N)nc(SCC(=O)c2ccc(Cl)cc2)c(C#N)c1-c1ccco1	.	.	/
C[C@H]1CN([C@@H](C)CO)C(=O)c2cc(NC(=O)Nc3ccc(F)cc3)ccc2O[C@@H]1CN(C)C(=O)Nc1ccc(C(F)(F)F)cc1	.	/	.
COc1ccc(/C=C/C(=O)NCc2ccccc2)cc1	.	/	.
Cc1cc(COc2ccccc2OCc2cc(C)no2)on1	/	.	/
SMILES	NOMO-1 viab	STK33 inh	PD-1 reversal
C[C@@H]1CCCCO[C@@H](CN(C)Cc2ccc(C(=O)Nc3ccccc3N)cc2)[C@@H](C)CN([C@H](C)CO)C(=O)c2cc(NC(=O)Nc3ccccc3)ccc2O1	?	/	.
C[C@H](CO)N1C[C@H](C)[C@H](CN(C)Cc2ccc(-c3ccccc3)cc2)Oc2ccc(NS(=O)(=O)c3cccs3)cc2C1=O	.	/	.
C[C@H]1CN([C@@H](C)CO)C(=O)c2cccc(NC(=O)c3cnccn3)c2O[C@H]1CN(C)Cc1ccc(C(=O)Nc2ccccc2N)cc1	129	/	.
Cc1ccnc(NS(=O)(=O)c2ccc(NC(=O)c3cc4c(s3)CCCC4)cc2)n1	/	.	/
O=C(CSc1ncnc2sc(-c3ccccc3)cc12)Nc1ccccc1Cl	?	.	.
C[C@@H]1CN([C@H](C)CO)C(=O)Cc2cc(NC(=O)CCCCCC(=O)Nc3ccccc3N)ccc2O[C@@H]1CN(C)Cc1ccc(C(F)(F)F)cc1	141	/	.
C[C@@H]1CN([C@@H](C)CO)C(=O)c2cccc(NC(=O)C3CCCCC3)c2O[C@@H]1CN(C)Cc1ccc(C(F)(F)F)cc1	?	/	.
Cc1cc(CNC(=S)Nc2ccc(S(N)(=O)=O)cc2)nn1C	.	.	.
C[C@@H]1CN([C@@H](C)CO)C(=O)c2cccc(N(C)C)c2O[C@@H]1CN(C)Cc1ccc(C(=O)Nc2ccccc2N)cc1	128	/	.
N#C/C(=C\c1ccc(O)c(O)c1)C(=O)NCCCc1ccccc1	92	.	.
O=c1[nH]c2ccccc2c2ccccc12	.	31.5	.
COc1cccc(NC(=O)CSc2nnc(-c3ccccc3O)n2-c2ccccc2)c1	.	.	/
C[C@H]1CN([C@@H](C)CO)C(=O)Cc2cc(NS(=O)(=O)c3cccs3)ccc2O[C@H]1CN(C)Cc1ccc(Oc2ccccc2)cc1	.	.	.
C[C@H](CO)N1C[C@H](C)[C@H](CN(C)Cc2ccc3c(c2)OCO3)Oc2ccc(NC(=O)CCCCCC(=O)Nc3ccccc3N)cc2C1=O	.	/	.
Cn1cnc([N+](=O)[O-])c1Sc1ncnc2nc[nH]c12	119.1	.	.
C[C@@H]1CN([C@H](C)CO)C(=O)c2cc(NC(=O)Nc3ccc(C(F)(F)F)cc3)ccc2O[C@H]1CN(C)Cc1ccc(C(=O)Nc2ccccc2N)cc1	.	/	.
CS(=O)(=O)N(CC(=O)Nc1c(F)cccc1F)c1cc(Cl)c(Cl)cc1Cl	.	.	.
COc1cccc2c1C(=O)c1c(O)c3c(c(O)c1C2=O)C[C@@](O)(C(=O)CO)C[C@@H]3OC1CC(N)C(O)C(C)O1 (stereo not given in full)	98	.	.
Cc1sc2ncnc(SCC(=O)Nc3ccc4c(c3)OCCO4)c2c1C	.	.	.
C=CC1(C)C[C@H](OC(=O)C(C)CO)[C@H]2C(=C)C(=O)O[C@@H]2C1C(=C)CO (stereo not given in full)	115	.	.
C[C@H](CO)N1C[C@H](C)[C@H](CN(C)Cc2ccc(Cl)c(Cl)c2)Oc2ccc(NC(=O)Nc3ccc(F)cc3)cc2CC1=O	.	.	.
CC(C)(C)c1ccc(OCC(O)Cn2cnc3ccccc32)cc1 (stereo not given)	93	.	/
CN(CC(=O)Nc1ccc(Cl)cc1)S(=O)(=O)c1ccccc1	.	.	.
O=C1CSC(=NC2CC2)N1Cc1cccs1	.	.	.
CC(=O)c1cccc(NC(=O)CN(C2CCCCC2)S(=O)(=O)c2ccc(Br)cc2)c1	.	.	.
SMILES	NOMO-1 viab	STK33 inh	PD-1 reversal
C[C@H](CO)N1C[C@H](C)[C@H](CN(C)Cc2ccc(-c3ccccc3)cc2)Oc2ccc(NC(=O)Nc3ccccc3)cc2CC1=O	113	.	.
C[C@@H]1CN([C@H](C)CO)C(=O)c2cc(NC(=O)Nc3ccc(F)cc3)ccc2O[C@@H]1CN(C)Cc1ccc(C(F)(F)F)cc1	?	/	.
CNC(=O)CN(c1ccc(Br)cc1)S(=O)(=O)c1ccc(C)cc1	.	.	.
C[C@@H]1CN([C@@H](C)CO)C(=O)c2cccc(NC(=O)C3CCCCC3)c2O[C@@H]1CN(C)Cc1ccc(C(=O)Nc2ccccc2N)cc1	127	/	.
Cc1nn(CC(=O)Nc2cc(Cl)cc(Cl)c2)c(C)c1[N+](=O)[O-]	?	.	.
OC(Cc1cccnc1)(c1ccccc1)c1ccccc1	.	.	.
C[C@@H]1CCCCO[C@@H](CN(C)Cc2ccc(C(=O)Nc3ccccc3N)cc2)[C@@H](C)CN([C@H](C)CO)C(=O)c2cc(NC(=O)c3ccccc3)ccc2O1	140.9	/	.
C[C@H](CO)N1C[C@H](C)[C@H](CN(C)Cc2ccc3c(c2)OCO3)Oc2c(NC(=O)Nc3cccc4ccccc34)cccc2C1=O	.	/	.
C[C@@H]1CN([C@@H](C)CO)C(=O)Cc2cc(NC(=O)Cc3ccccc3)ccc2O[C@@H]1CN(C)Cc1ccc(C(F)(F)F)cc1	.	.	.
O=C(Cc1ccccc1)Nc1cccc(S(=O)(=O)c2cccc(NC(=O)Cc3ccccc3)c2)c1	.	/	.
C[C@H]1CN([C@@H](C)CO)C(=O)c2cc(NC(=O)Nc3ccc(F)cc3)ccc2O[C@H]1CN(C)Cc1ccncc1	100	.	.
